Source: ChEMBL document CHEMBL5308541, “MAIP: An Open-Source Tool to Enrich High-Throughput Screening Output and Identify Novel, Druglike Molecules with Antimalarial Activity” (ACS Med Chem Lett, 2023)
Among all 150,000 compounds or so, about 540 (0.36%) showed an effect of 50% or more. Shown is part of a subset that was picked to be rich in strong results.

Test system: Plasmodium falciparum
Assay: Primary screen in NF54 nanoGlo assay, in single point, at 2uM, 72h; a lower Z score goes with more inhibition
Assay type: functional, Erythrocyte
Conditions: timepoint 72 hour

| SMILES | % Inhibition [%] | Z score |
| --- | --- | --- |
| Cc1ccc(-c2cc(C(=O)N[C@H]3CCCN(C4CCN(C)CC4)C3)n[nH]2)s1 | 5 | -0.79 |
| CN1CCC(N2CCC(NC(=O)c3ccncn3)CC2)CC1 | -17 | 2.56 |
| Cc1ccc(-c2cc(C(=O)NC3CCN(C4CCN(C)CC4)CC3)n[nH]2)cc1C | 95 | -16.77 |
| CCc1oc2ccccc2c1CNC[C@H](O)c1ccc(Cl)cc1 | 98 | -19.37 |
| Cn1cc(CNC[C@H](O)c2ccc(F)c(F)c2)c(-c2cc3ccccc3o2)n1 | 19 | -3.4 |
| C[C@](O)(CNS(=O)(=O)c1c[nH]c2ncccc12)C(c1ccccc1)c1ccccc1 | 4 | -0.63 |
| CN([C@@H](c1ccccc1)c1ccccc1Br)S(=O)(=O)c1c[nH]c2ncccc12 | 60 | -11.93 |
| Cc1ccc2[nH]cc(-c3cc(N4CCCCC4)ncn3)c2c1 | 11 | -2.17 |
| Cc1ccc2[nH]cc(-c3cc(N4CCOCC4)nc(N)n3)c2c1 | 52 | -10.41 |
| C[C@@H](c1cccc(-c2cc(N3CCOCC3)nc(N)n2)c1)N1CCCC1 | -1 | 0.25 |
| NC(=O)c1ccc(CNC(=O)NCC[C@H](O)c2ccccc2)o1 | -10 | 1.46 |
| CC(C)(O)C#Cc1ccc(CN(CC2CCN(C3CCCC3)CC2)C[C@H]2CCCO2)cc1 | -11 | 1.92 |
| CC(C)N1CCN(CCCN2CCN(C)C3(CCCCC3)C2)CC1 | 3 | -0.69 |
| Cc1cc(N2CCC(N(C)Cc3ncc(-c4ccccc4C)o3)CC2)nc(C)n1 | -3 | 0.66 |
| CN1CCC(Oc2ccc(NCc3ccc(N(C)C)nc3)cn2)CC1 | -17 | 3.56 |
| CN1CCC(Oc2ccc(NC(=O)c3cn4ccnc4s3)cn2)CC1 | 90 | -15.87 |
| CN1CCC(CNC2CC3CC(C2)N(C(=O)OC(C)(C)C)C3)CC1 (centres undefined) | 72 | -15.46 |
| COc1cc2nc(-c3cc(Cl)c(O)cc3C)nc(N)c2cc1OC | 2 | -0.41 |
| COc1cc2nc(-c3ccc(F)c4cccnc34)nc(N)c2cc1OC | 96 | -14.63 |
| COc1ccnc(CN2CC[C@H](Nc3ncccn3)C2)c1OC | -5 | 0.75 |
| Cc1nc(C)c(C)c(N2CC(OCc3ccccc3)C2)n1 | -11 | 1.9 |

| SMILES | % Inhibition [%] | Z score |
| --- | --- | --- |
| COc1ccc2nccc(N3CCC(O)CC3)c2c1 | 5 | -0.83 |
| CN1CCN(C[C@H]2CCCN(C(=O)c3ccnc4ccccc34)C2)CC1 | 5 | -1.03 |
| CN1CCN(CC2CCN(c3ccnc4ccccc34)CC2)CC1 | 98 | -16.96 |
| COc1ccc2c(N3CC[C@H](CN4CCCC4)C3)ccnc2c1 | 91 | -15.93 |
| COCC1CCN(c2ccnc3cc(F)ccc23)CC1 | 7 | -1.37 |
| CC1(N2CCC2)CCC(NC[C@H]2CCN(Cc3ccccc3)C2)CC1 (some centres undefined) | 73 | -12.59 |
| c1ccc(CN2CCC[C@H](CNC3CCN(c4ccc5c(c4)OCO5)CC3)C2)cc1 | 14 | -2.53 |
| CC(=O)N1CCC(CNC2CCC(C)(N3CCCC3)CC2)CC1 (centres undefined) | -10 | 1.74 |
| Nc1ccnc2ccc(-c3ccc(C(=O)NCC4CCOCC4)cc3)cc12 | 83 | -16.44 |
| OC1CN(c2ccnc3ccccc23)CCC1N1CCN(c2ccccn2)CC1 (centres undefined) | -7 | 1.2 |
| CCCCN1CCC(NC(=O)c2c[nH]c3ncccc23)CC1 | -8 | 1.66 |
| O=C(NC1CCN(CCOc2ccc(Cl)cc2)CC1)c1c[nH]c2ccncc2c1=O | 94 | -14.22 |
| CCCc1cc(NCC2(N3CCN(C)CC3)CCCCC2)n2nccc2n1 | -3 | 0.64 |
| CNc1cc([C@H]2C[C@@H](NC3CC(C)(C)NC(C)(C)C3)C2)ncn1 | 11 | -1.95 |
| CNc1nc(N[C@H]2CCCN(Cc3ccc(Cl)cc3)C2)nc2c1CCC2 | 49 | -8.5 |
| Cc1cc(N2CCC(NCc3ccc(C(F)(F)F)cc3F)CC2)nc(N)n1 | 10 | -2.1 |
| Cc1cc(N2CCC(N(C)Cc3ccc4nsnc4c3)CC2)nc(N)n1 | 18 | -3.91 |
| Cc1cc(N2CCC(NC3CCCC3Cc3ccc(F)cc3)CC2)nc(N)n1 (centres undefined) | 96 | -14.52 |
| CN(C)c1ncc(CN2CCN(c3nsc4ccccc34)CC2)cn1 | 5 | -0.94 |
| O=C(Nc1cnc2c(c1)COCC2)c1cc2c(OC(F)(F)F)cccc2[nH]1 | 93 | -14.17 |
| CN(c1ccccc1)c1ccc(CN2CCN([C@H]3CCNC3)CC2)cc1 | 68 | -13.59 |
